# Key:
# Assay in all cases: DAPPL (digital affinity profiling via proximity ligation, sequencing); 10 mM Tris-HCl pH 7.5, 50 mM NaCl, 1 mM DTT, 4% glycerol, room temperature, 30 min; GST-TFs on glutathione beads, 16-mer random dsDNA library, 0.1% formaldehyde crosslink after washing; high values mean tight binding
# FEV = biological target: T1, FEV (Homo sapiens, UniProt Q99581 1-238); conditions: protein: recombinant; tags: N-terminal GST; dsDNA, one strand shown
# T1 sequence: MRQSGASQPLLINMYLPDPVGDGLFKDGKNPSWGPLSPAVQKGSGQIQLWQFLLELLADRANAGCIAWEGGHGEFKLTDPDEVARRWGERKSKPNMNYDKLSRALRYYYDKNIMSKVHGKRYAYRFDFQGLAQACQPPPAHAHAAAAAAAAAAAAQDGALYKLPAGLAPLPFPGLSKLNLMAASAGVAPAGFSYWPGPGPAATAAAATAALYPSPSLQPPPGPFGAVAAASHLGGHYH
# In short: (§1)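 Yeast served to express human transcription factors as GST fusions, which were then captured on glutathione beads and labelled with DNA barcodes. Pooled with a tag-only sample, they were incubated with 200 nmole of a 16-mer random double-stranded DNA library for 30 min at room temperature in Tris/NaCl/DTT/glycerol buffer, washed, crosslinked with 0.1% formaldehyde, ligated by proximity, amplified by PCR and sequenced. Dividing each hexamer's read frequency for a factor by its frequency for the tag-only sample gives the binding signal.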
# ETV5 = ETV5 (Homo sapiens, UniProt P41161 1-510); conditions: protein: recombinant; tags: N-terminal GST; dsDNA, one strand shown
# In short: as §1
# HSF1 = HSF1 (Homo sapiens, UniProt Q00613 1-529); conditions: protein: recombinant; tags: N-terminal GST; chain copies: 3; dsDNA, one strand shown
# In short: as §1
# SPIC = biological target: T2, SPIC (Homo sapiens, UniProt Q8N5J4 1-248); conditions: protein: recombinant; tags: N-terminal GST; dsDNA, one strand shown
# T2 sequence: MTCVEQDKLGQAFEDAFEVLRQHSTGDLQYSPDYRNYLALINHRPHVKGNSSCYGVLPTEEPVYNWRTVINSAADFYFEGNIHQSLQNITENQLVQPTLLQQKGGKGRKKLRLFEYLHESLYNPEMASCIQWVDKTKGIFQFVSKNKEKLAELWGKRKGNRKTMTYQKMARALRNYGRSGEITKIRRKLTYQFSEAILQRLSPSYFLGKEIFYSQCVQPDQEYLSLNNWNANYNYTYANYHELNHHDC
# In short: as §1
# ELF4 = ELF4 (Homo sapiens, UniProt Q99607 1-663); conditions: protein: recombinant; tags: N-terminal GST; dsDNA, one strand shown
# In short: as §1
# ELK4 = biological target: T3, ELK4 (Homo sapiens, UniProt P28324-2 1-405); conditions: protein: recombinant; tags: N-terminal GST; dsDNA, one strand shown
# T3 sequence: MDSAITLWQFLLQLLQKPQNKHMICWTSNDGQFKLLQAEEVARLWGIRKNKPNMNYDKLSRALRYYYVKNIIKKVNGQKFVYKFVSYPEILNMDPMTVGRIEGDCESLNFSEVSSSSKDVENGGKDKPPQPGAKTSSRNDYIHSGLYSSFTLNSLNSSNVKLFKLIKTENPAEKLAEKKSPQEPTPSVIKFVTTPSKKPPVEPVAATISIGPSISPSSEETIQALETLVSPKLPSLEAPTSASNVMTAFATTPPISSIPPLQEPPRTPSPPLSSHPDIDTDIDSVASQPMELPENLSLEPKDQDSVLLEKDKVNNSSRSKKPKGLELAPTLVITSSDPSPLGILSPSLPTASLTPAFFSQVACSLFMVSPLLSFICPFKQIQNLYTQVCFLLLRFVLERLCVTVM
# In short: as §1
# ETV2 = biological target: T4, ETV2 (Homo sapiens, UniProt O00321 1-342); conditions: protein: recombinant; tags: N-terminal GST; dsDNA, one strand shown
# T4 sequence: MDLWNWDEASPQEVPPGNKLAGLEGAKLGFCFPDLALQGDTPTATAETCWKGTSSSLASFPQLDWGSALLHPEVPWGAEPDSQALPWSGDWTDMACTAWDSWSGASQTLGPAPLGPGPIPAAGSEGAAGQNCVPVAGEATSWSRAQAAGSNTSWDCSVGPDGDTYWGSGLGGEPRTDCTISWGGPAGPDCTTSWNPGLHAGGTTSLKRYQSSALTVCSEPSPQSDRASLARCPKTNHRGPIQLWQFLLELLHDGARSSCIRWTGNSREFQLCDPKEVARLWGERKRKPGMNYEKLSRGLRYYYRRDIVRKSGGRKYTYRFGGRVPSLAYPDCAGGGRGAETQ
# In short: as §1
# ELF3 = biological target: T5, ELF3 (Homo sapiens, UniProt P78545 1-371); conditions: protein: recombinant; tags: N-terminal GST; dsDNA, one strand shown
# T5 sequence: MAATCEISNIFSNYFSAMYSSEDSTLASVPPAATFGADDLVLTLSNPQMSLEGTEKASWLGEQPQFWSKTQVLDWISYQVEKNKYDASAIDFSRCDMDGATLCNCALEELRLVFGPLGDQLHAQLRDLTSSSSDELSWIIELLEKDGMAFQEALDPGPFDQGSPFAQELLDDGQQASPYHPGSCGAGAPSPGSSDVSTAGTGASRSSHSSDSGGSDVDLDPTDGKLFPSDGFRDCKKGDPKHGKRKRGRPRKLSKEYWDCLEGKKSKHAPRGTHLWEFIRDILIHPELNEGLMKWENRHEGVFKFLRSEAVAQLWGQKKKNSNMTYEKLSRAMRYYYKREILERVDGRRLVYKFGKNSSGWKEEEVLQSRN
# In short: as §1
# CRX = CRX (Homo sapiens, UniProt O43186 1-299); conditions: protein: recombinant; tags: N-terminal GST; dsDNA, one strand shown
# In short: as §1
# ETV1 = ETV1 (Homo sapiens, UniProt P50549 1-477); conditions: protein: recombinant; tags: N-terminal GST; dsDNA, one strand shown
# In short: as §1
# ERF = biological target: T6, ERF (Homo sapiens, UniProt P50548 1-548); conditions: protein: recombinant; tags: N-terminal GST; dsDNA, one strand shown
# T6 sequence: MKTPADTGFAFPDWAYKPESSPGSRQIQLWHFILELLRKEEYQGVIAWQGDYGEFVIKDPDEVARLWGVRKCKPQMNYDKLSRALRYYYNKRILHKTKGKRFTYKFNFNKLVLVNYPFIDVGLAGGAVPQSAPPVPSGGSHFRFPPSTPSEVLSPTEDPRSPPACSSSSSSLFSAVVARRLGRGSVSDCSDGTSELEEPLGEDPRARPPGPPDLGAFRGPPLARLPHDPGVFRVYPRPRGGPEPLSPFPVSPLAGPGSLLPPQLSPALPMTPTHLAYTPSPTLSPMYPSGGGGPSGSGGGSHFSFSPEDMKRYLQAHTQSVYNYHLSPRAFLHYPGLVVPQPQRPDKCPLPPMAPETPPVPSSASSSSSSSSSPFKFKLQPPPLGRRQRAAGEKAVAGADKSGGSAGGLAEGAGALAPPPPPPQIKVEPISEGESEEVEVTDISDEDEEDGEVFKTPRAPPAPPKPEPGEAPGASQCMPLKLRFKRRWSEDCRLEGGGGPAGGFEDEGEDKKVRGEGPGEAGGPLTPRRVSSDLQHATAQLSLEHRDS
# In short: as §1
# ETV3L = biological target: T7, ETV3L (Homo sapiens, UniProt Q6ZN32 1-361); conditions: protein: recombinant; tags: N-terminal GST; dsDNA, one strand shown
# T7 sequence: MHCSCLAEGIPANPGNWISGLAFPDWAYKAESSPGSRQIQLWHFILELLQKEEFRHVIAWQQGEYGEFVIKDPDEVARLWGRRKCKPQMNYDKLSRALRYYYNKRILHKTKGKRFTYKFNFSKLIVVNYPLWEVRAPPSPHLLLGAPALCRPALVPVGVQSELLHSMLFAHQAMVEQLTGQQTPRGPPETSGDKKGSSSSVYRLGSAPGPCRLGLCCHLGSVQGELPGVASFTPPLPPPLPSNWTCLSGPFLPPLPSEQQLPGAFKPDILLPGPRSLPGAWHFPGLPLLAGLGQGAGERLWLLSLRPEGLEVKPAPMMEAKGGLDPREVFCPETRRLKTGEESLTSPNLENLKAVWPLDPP
# In short: as §1
# ETS2 = biological target: T8, ETS2 (Homo sapiens, UniProt P15036 1-469); conditions: protein: recombinant; tags: N-terminal GST; dsDNA, one strand shown
# T8 sequence: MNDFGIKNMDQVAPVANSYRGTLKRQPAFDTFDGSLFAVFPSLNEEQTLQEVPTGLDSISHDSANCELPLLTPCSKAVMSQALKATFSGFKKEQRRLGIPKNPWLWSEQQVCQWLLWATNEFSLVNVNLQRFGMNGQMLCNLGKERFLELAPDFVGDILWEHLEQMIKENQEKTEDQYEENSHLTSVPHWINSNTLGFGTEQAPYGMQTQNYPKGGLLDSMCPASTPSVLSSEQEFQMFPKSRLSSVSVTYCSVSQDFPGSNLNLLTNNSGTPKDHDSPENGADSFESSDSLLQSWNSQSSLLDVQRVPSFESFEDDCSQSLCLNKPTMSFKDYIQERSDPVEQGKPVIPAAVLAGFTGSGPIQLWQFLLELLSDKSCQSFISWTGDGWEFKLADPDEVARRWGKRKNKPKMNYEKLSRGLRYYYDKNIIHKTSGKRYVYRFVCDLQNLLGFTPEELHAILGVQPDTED
# In short: as §1
# SPDEF = biological target: T9, SPDEF (Homo sapiens, UniProt O95238 1-335); conditions: protein: recombinant; tags: N-terminal GST; dsDNA, one strand shown
# T9 sequence: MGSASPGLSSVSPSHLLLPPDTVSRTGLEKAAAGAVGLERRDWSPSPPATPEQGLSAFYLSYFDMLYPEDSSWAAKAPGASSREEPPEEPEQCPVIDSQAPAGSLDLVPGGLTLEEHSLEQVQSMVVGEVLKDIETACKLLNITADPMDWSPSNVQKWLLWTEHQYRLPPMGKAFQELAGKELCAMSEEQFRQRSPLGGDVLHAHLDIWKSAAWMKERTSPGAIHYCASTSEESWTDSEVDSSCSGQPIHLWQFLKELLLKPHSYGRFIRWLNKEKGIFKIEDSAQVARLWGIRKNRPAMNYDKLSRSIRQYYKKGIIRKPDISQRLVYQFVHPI
# In short: as §1
# ETV7 = biological target: T10, ETV7 (Homo sapiens, UniProt Q9Y603 1-341); conditions: protein: recombinant; tags: N-terminal GST; dsDNA, one strand shown
# T10 sequence: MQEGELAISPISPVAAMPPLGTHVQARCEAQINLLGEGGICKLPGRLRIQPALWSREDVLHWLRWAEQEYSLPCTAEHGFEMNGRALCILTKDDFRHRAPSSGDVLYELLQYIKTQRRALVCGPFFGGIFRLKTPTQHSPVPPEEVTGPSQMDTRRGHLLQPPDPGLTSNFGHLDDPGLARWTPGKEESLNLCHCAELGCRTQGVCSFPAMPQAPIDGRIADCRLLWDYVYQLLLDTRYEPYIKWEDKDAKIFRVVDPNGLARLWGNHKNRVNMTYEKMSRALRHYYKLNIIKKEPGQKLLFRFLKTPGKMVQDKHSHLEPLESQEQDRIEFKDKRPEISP
# In short: as §1
# ELF5 = biological target: T11, ELF5 (Homo sapiens, UniProt Q9UKW6-2 1-255); conditions: protein: recombinant; tags: N-terminal GST; dsDNA, one strand shown
# T11 sequence: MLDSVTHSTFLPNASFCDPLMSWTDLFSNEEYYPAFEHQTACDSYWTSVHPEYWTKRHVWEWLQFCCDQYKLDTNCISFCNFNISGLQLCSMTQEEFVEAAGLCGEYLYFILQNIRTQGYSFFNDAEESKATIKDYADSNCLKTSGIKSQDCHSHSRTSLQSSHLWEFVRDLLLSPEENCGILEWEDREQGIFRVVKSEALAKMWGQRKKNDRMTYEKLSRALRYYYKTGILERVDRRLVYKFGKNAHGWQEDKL
# In short: as §1
# ETV3 = biological target: T12, ETV3 (Homo sapiens, UniProt P41162-2 1-143); conditions: protein: recombinant; tags: N-terminal GST; dsDNA, one strand shown
# T12 sequence: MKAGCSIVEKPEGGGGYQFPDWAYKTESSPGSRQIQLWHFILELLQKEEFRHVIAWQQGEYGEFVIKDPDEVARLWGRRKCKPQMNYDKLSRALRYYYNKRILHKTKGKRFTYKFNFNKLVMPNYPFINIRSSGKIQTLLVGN
# In short: as §1
# ETV6 = ETV6 (Homo sapiens, UniProt P41212 1-452); conditions: protein: recombinant; tags: N-terminal GST; dsDNA, one strand shown
# In short: as §1
# Chain of ELF4 (Q99607 whole entry): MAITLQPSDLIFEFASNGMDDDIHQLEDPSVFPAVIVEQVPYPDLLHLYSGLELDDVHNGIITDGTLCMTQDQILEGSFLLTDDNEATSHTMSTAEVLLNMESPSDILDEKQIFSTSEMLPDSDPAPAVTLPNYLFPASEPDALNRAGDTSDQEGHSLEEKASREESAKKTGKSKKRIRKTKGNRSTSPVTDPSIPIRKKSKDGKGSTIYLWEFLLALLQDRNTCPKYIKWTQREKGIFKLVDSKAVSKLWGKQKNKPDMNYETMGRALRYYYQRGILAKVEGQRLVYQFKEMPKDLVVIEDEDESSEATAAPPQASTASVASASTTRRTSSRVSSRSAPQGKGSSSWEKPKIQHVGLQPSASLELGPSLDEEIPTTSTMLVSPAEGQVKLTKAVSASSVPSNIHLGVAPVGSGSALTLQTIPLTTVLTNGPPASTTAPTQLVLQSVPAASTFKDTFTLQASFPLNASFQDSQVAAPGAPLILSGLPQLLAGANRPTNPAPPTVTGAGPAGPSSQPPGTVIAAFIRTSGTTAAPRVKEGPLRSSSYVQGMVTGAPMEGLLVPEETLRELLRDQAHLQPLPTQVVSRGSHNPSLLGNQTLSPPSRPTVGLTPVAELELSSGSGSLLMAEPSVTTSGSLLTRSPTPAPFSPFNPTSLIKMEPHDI
# Chain of ETV6 (P41212 whole entry): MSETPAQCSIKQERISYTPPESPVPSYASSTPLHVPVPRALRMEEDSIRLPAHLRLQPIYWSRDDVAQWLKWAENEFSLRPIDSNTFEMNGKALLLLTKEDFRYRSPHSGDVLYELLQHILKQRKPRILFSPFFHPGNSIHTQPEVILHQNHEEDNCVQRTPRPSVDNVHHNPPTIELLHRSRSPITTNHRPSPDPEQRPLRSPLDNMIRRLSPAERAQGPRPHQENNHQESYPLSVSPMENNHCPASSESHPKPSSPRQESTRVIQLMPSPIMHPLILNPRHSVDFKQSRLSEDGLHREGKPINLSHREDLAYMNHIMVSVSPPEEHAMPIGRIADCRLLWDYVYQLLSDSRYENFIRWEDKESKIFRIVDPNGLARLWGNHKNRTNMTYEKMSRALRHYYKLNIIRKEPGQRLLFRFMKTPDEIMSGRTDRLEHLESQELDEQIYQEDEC
# Chain of ETV1 (P50549 whole entry): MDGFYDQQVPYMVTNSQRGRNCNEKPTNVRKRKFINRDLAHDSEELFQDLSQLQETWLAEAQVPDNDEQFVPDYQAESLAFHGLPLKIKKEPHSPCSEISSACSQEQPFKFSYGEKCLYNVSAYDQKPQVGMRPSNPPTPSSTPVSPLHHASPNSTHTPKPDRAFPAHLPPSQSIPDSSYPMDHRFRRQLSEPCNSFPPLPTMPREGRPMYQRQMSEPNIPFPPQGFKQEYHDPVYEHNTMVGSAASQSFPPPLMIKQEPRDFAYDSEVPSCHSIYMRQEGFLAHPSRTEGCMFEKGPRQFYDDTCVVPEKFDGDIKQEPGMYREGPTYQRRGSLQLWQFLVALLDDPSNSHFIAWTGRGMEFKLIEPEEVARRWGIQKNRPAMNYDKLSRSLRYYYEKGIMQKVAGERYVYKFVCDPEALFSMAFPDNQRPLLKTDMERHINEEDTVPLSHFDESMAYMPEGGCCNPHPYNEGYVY
# Chain of CRX (O43186 whole entry): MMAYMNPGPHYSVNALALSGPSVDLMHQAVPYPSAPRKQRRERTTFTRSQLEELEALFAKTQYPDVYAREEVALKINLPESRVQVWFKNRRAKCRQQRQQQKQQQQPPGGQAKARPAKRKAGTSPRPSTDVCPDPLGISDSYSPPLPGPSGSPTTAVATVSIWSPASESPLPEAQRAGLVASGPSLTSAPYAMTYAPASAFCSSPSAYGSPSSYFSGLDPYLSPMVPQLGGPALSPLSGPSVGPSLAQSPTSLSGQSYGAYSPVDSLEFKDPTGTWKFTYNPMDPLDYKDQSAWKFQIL
# Chain of ETV5 (P41161 whole entry): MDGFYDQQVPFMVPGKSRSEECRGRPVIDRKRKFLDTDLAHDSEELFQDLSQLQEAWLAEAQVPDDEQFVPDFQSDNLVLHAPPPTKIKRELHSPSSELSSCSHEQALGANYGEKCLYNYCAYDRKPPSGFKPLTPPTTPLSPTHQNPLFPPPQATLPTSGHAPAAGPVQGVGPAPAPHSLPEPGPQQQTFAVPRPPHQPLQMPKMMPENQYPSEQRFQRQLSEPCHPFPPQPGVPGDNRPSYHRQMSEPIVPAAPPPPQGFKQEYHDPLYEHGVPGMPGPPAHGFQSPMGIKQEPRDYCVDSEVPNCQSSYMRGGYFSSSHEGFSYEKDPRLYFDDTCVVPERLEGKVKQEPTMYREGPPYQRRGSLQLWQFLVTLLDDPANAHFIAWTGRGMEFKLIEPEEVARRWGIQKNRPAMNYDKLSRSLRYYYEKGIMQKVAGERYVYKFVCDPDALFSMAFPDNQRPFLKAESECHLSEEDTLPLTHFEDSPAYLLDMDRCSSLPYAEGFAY
# Chain of HSF1 (Q00613 whole entry): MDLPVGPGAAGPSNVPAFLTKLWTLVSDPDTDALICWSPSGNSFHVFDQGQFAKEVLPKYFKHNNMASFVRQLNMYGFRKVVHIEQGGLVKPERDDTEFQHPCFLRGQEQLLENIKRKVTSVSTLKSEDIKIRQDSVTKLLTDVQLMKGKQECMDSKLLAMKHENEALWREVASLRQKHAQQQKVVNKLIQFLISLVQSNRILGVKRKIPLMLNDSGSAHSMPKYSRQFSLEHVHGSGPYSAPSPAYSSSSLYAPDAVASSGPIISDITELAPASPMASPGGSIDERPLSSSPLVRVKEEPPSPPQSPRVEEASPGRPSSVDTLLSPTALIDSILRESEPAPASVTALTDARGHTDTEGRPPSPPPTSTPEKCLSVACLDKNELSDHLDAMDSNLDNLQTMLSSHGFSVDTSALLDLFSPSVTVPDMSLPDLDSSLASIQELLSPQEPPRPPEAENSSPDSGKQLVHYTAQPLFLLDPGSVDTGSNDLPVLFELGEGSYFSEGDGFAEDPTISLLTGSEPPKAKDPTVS
sequence,measurement,setting,value
ACATTA,binding signal,FEV,"1.16 fold enrichment (6-mer frequency, TF over GST control)"
same,binding signal,ETV5,"1.12 fold enrichment (6-mer frequency, TF over GST control)"
same,binding signal,HSF1,"1.2 fold enrichment (6-mer frequency, TF over GST control)"
same,binding signal,SPIC,"1.23 fold enrichment (6-mer frequency, TF over GST control)"
same,binding signal,ELF4,"1.2 fold enrichment (6-mer frequency, TF over GST control)"
same,binding signal,ELK4,"1.18 fold enrichment (6-mer frequency, TF over GST control)"
same,binding signal,ETV2,"1.25 fold enrichment (6-mer frequency, TF over GST control)"
same,binding signal,ELF3,"1.14 fold enrichment (6-mer frequency, TF over GST control)"
same,binding signal,CRX,"1.38 fold enrichment (6-mer frequency, TF over GST control)"
same,binding signal,ETV1,"1.29 fold enrichment (6-mer frequency, TF over GST control)"
same,binding signal,ERF,"1.21 fold enrichment (6-mer frequency, TF over GST control)"
same,binding signal,ETV3L,"1.15 fold enrichment (6-mer frequency, TF over GST control)"
same,binding signal,ETS2,"1.19 fold enrichment (6-mer frequency, TF over GST control)"
same,binding signal,SPDEF,"1.12 fold enrichment (6-mer frequency, TF over GST control)"
same,binding signal,ETV7,"1.15 fold enrichment (6-mer frequency, TF over GST control)"
same,binding signal,ELF5,"1.1 fold enrichment (6-mer frequency, TF over GST control)"
same,binding signal,ETV3,"1.15 fold enrichment (6-mer frequency, TF over GST control)"
same,binding signal,ETV6,"1.16 fold enrichment (6-mer frequency, TF over GST control)"

# — publication PMC7862700, “An all-to-all approach to the identification of sequence-specific readers for epigenetic DNA modifications on cytosine”
